Laboratory results from PubChem BioAssay (EPA / NIEHS).
Active and inactive are the calls of the source. How the source made its calls: active means hit-call score of the fitted dose curve at least 0.9, where 1 is the maximum; inactive means score below 0.9.

Assay: ATG_GRE_CIS: Attagene CIS-FACTORIAL HepG2 Assay for human Glucocorticoid Response Elements (GRE) (AID 2282947)
Details: HepG2 GRE cis-reporter, Attagene multiplex mRNA; actives raise or lower the signal
Description: ATG_CIS is a cell-based, multiplexed-readout assay that uses HepG2, a human liver cell line, with measurements taken at 24 hours after chemical dosing in a 24-well plate.ATG_GRE_CIS is one of 52 assay component(s) measured or calculated from the ATG_CIS assay. It is designed to make measurements of mRNA induction, a form of inducible reporter, as detected with fluorescence intensity signals by Reverse transcription polymerase chain reaction (RT-PCR) and Capillary electrophoresis technology.Data from the assay component ATG_GRE_CIS was analyzed into 1 assay endpoint. This assay endpoint, ATG_GRE_CIS, was analyzed with bidirectional fitting relative to DMSO as the negative control and baseline of activity. Using a type of inducible reporter, measures of mRNA for gain or loss-of-signal activity can be used to understand the reporter gene at the transcription factor-level as they relate to the gene NR3C1. Furthermore, this assay endpoint can be referred to as a primary readout, because this assay has produced multiple assay endpoints where this one serves a reporter gene function. To generalize the intended target to other relatable targets, this assay endpoint is annotated to the nuclear receptor intended target family, where the subfamily is steroidal.
Human liver HepG2 cells are transiently transfected with multiple reporter transcription units (MRTUs) in 6-well plates using FuGene 6 reagent (Roche; 3 ml FuGene/1 mg DNA). The MRTU constructs are regulated by a cis-regulating element (promoter). […] A major difference between the CIS and TRANS system is that in CIS activities of endogenous TFs are measured, whereas the TRANS assay evaluates changes in activities of exogenous, chimeric NR-Gal4 proteins. […] At the end of 24 hour incubation, total RNA was isolated using TriZol reagent (Invitrogen). The isolated RNA is then reverse-transcribed using oligo(dT) primer and Mo-MLV reverse transcriptase (Invitrogen) with DNAse I (Ambion) treatment for 30 min. The one-tenth of the produced cDNA was amplified by PCR using Taq DNA polymerase (Invitrogen) and two reporter sequence-specific primers. The PCR products were fluorescently labeled by primer extension with 6-arboxyfluorescein (6-FAM) 5'-labeled reporter sequence-specific primer (2 min at 95 C, 20 s at 68 C and 10 min at 72 C) and these products were digested with 5U of HpaI (New England Biolabs) for 2h at 37 C. The fragments were purified using Qiaquick PCR columns (Qiagen), analyzed on an ABI 3130xL genetic analyzer (Applied Biosystems) with peak positions identified by using a set of X-rhodamine (ROX)-labeled MapMarker1000 molecular weight standards (BioVentures). The raw capillary electrophoresis data was processed using Attagraph software (Attagene).

| SMILES | outcome | AC50 |
| --- | --- | --- |
| CN(C)[C@@H]1C(=O)C(C(N)=O)=C(O)[C@@]2(O)C(=O)C3=C(O)c4c(O)cccc4[C@@](C)(O)[C@H]3C[C@@H]12 | inactive |  |
| Cc1ccc(N=C=O)cc1N=C=O | inactive |  |
| CCCCCOC(=O)c1ccccc1C(=O)OCCCCC | inactive |  |
| Oc1ccccc1Cl | inactive |  |
| CCCCCCCCCCCCCN1CC(C)OC(C)C1 (stereo not given) | inactive |  |
| CCCCCCCCn1sccc1=O | inactive |  |
| O=[N+]([O-])c1ccc(Oc2ccc(Cl)cc2Cl)cc1 | inactive |  |
| CC(C)(C)OOC(=O)c1ccccc1 | inactive |  |
| CCN(CC)CCO | inactive |  |
| C1=Cc2cccc3cccc1c23 | inactive |  |
| Cc1cccc(N)c1N | inactive |  |
| CC(C)(OOC(C)(C)c1ccccc1)c1ccccc1 |  | 78.3 µM (active) |
| CCCCCCCCOC(=O)c1ccc(C(=O)OCCCCCCCC)c(C(=O)OCCCCCCCC)c1 | inactive |  |
| CCCSC(=O)N(CCC)CCC | inactive |  |
| CN(C)c1ccc(C(=O)c2ccc(N(C)C)cc2)cc1 | inactive |  |
| O=C(Nc1ccccc1)c1ccccc1I | inactive |  |
| Cc1cc(N=Nc2ccccc2C)ccc1N | inactive |  |
| Nc1ccc(Cc2ccc(N)cc2)cc1 | inactive |  |
| Clc1ccc(C(c2ccc(Cl)cc2)C(Cl)Cl)cc1 | inactive |  |
| CC(C)(C)C(O)(CCc1ccc(Cl)cc1)Cn1cncn1 (stereo not given) | inactive |  |

| SMILES | outcome | AC50 |
| --- | --- | --- |
| Nc1ccc(N=Nc2ccccc2)cc1 | inactive |  |
| Clc1ccc(C(c2ccc(Cl)cc2)C(Cl)(Cl)Cl)cc1 | inactive |  |
| CCCCC(CC)COC(=O)c1ccc(C(=O)OCC(CC)CCCC)c(C(=O)OCC(CC)CCCC)c1 (stereo not given) | inactive |  |
| Nc1ccc([N+](=O)[O-])cc1 | inactive |  |
| OCCCl | inactive |  |
| CCC[CH2][Sn]([Cl])([CH2]CCC)[CH2]CCC | inactive |  |
| Nc1ccc(Cl)cc1N | inactive |  |
| c1ccc(C2CO2)cc1 (stereo not given) | inactive |  |
| c1ccc2c(c1)oc1ccccc12 | inactive |  |
| N#CC(Br)Br | inactive |  |
| COP(=S)(OC)SCN1C(=O)c2ccccc2C1=O | inactive |  |
| CN(C)C(=O)Nc1ccc(Cl)cc1 | inactive |  |
| O=P(OCCCl)(OCCCl)OCCCl | inactive |  |
| COC(=O)Nc1nc2ccccc2[nH]1 | inactive |  |
| Nc1ccc(Oc2ccc(N)cc2)cc1 | inactive |  |
| O=C(Oc1ccc(Br)cc1)N1CCN2CCC1CC2 | inactive |  |
| ClCCOCCCl | inactive |  |
| CNC(=O)Oc1cccc2c1OC(C)(C)C2 | inactive |  |
| [As]#[In] | inactive |  |
| CC(C)(C)OOC(C)(C)CCC(C)(C)OOC(C)(C)C | inactive |  |
